Test results: ChEMBL document CHEMBL3433997, “St. Jude Leishmania screening dataset” (2016)

Legend:
Format in all cases: functional
[1] = target: Solute carrier family 2, facilitated glucose transporter member 1 (Homo sapiens) (UniProt P11166); test: ST_JUDE_LEISH: Cytotoxicity at 2uM final concentration against transgenic Leishmania Mexicana promastigotes LmGLUT1 that are glucose transport deficient and complemented with the human glucose transporter GLUT1. Activity is measured by DNA content using SYBR green in vitro
Solute carrier family 2, facilitated glucose transporter member 1 (Homo sapiens), sequence (P11166 whole entry): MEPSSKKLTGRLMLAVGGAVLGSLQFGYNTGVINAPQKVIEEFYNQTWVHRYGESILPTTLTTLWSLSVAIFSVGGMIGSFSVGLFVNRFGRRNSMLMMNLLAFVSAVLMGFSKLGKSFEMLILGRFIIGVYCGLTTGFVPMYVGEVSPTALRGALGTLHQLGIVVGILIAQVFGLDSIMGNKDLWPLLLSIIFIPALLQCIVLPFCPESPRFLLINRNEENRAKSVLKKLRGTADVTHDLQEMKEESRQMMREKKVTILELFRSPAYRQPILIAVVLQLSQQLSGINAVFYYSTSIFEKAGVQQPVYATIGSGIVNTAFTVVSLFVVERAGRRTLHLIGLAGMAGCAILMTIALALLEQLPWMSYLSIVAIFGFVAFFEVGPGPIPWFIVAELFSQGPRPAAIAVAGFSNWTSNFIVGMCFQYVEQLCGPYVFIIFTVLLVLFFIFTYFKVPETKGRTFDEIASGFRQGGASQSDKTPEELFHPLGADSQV

[2] = target: Hexose transporter 1 (Plasmodium falciparum) (UniProt O97467); test: ST_JUDE_LEISH: Cytotoxicity at 2uM final concentration against transgenic Leishmania Mexicana promastigotes LmPfHT that are glucose transport deficient and complemented with the Plasmodium falciparum hexose transporter. Activity is measured by DNA content using SYBR green in vitro
[3] = target: Glucose transporter (Leishmania mexicana) (UniProt O61059); test: ST_JUDE_LEISH: Cytotoxicity at 2uM final concentration against transgenic Leishmania Mexicana promastigotes LmGT2 that are glucose transport deficient and complemented with the L. Mexicana glucose transporter 2. Activity is measured by DNA content using SYBR green in vitro

| SMILES | inhibition [1] | inhibition [2] | inhibition [3] |
| --- | --- | --- | --- |
| Nc1ncnc2occ(-c3ccc(NC(=O)Nc4cc(C(F)(F)F)ccc4F)cc3)c12 | 0.61% | 2.93% | -2.03% |
| CCCCn1c(SC(C)C)nc2c(c1=O)C1(CCCCC1)Cc1ccccc1-2 | 4.14% | 4.8% | 3.66% |
| O=C(Nc1ccc(C(=O)N2CCN(CCN3CCN(c4cccc(C(F)(F)F)c4)CC3)CC2)cc1)c1ccc(OC(F)(F)F)cc1 | -1.35% | 0.14% | -2.39% |
| Cc1nc(N)nc(N)c1-c1ccc2ccccc2c1 | -1.96% | -1.02% | -2.1% |
| CC(=O)NCCNc1nccc(N2CCc3ncnc(Nc4ccc(OCc5ccccn5)c(Cl)c4)c3C2)n1 | 0.91% | 1.71% | 1.9% |
| N=C1NC(c2ccccc2)(c2ccccc2)C(=O)N1CC=Cc1ccccc1 | 7.01% | 8.66% | 4.83% |
| Cc1ccccc1C1CCN(C2CCC(NC(=O)/C=C/c3cccc(C(F)(F)F)c3)CC2)CC1 (centres undefined) | 1.86% | 0.37% | 2.39% |
| CCCn1c(Sc2ccc(C#N)c([N+](=O)[O-])c2)nnc1-c1ccc(OC)cc1 | 1.76% | 0.24% | -0.23% |
| O=C(Nc1ccc(OC2CCN(Cc3ccccc3)C2)c(Cl)c1)c1ccsc1 (centres undefined) | 1.05% | 2.26% | 2.75% |
| CN(C)c1nc(NCc2ccccc2)nc(N/N=C/c2cc([N+](=O)[O-])ccc2O)n1 | -1.92% | -1.79% | -1.5% |
| CCCCN(CCCC)CCOc1cc2c(cc1OC)CCN2C(=O)/C=C/c1ccccc1Cl | 1.13% | 1.58% | -0.32% |
| CN(C)CC(O)C(c1ccccc1)c1ccc(Cl)cc1 (centres undefined) | 5.17% | 1.04% | 0.76% |
| Cc1cccc2nc(-c3ccc(-c4ccc(CNCc5ccc(CN)cc5)cc4)cc3)[nH]c12 | 7.89% | 5.94% | 2.77% |
| CC=CC1CCNC(C(O)c2ccnc3ccc(OC)cc23)C1 (centres undefined) | 2.16% | 2.5% | 2.9% |
| CC(C)NC(=N)NN=Cc1ccc(Cl)c(Cl)c1 | 5.7% | 2.99% | 0.07% |
| Cc1c(F)cc(C(=O)NC2CC2)cc1-c1ccc2c(cnn2S(=O)(=O)c2ccc(C#N)cc2)c1 | -0.7% | 1.11% | 0.73% |
| COc1ccccc1C1CCN(C2CCC(NC(=O)/C=C/c3ccc(OC(F)(F)F)cc3)CC2)CC1 (centres undefined) | 0.94% | 1.54% | 2.36% |

| SMILES | inhibition [1] | inhibition [2] | inhibition [3] |
| --- | --- | --- | --- |
| CN(C)CCNCc1cccc(-c2cccc(-c3nc4ccccc4[nH]3)c2)c1 | 2.56% | 2.66% | 1.85% |
| O=C1c2ccccc2C(=O)N1c1ccc(S(=O)(=O)N2CCOCC2)cc1 | 8.7% | 6.66% | 8.08% |
| N=C(N)NC(=O)Nc1cc(Cl)c(Br)c(Cl)c1 | 3% | 6.09% | 2.88% |
| CSc1c(CNCCCNc2cc(=O)c3ccccc3[nH]2)[nH]c2ccccc12 | 5.89% | 4.28% | 4.96% |
| CNCCNCc1ccc(-c2ccc(-c3nc4ccccc4[nH]3)s2)cc1 | 3.78% | 4.5% | 3.75% |
| CC(C)CNCc1cccc(-c2ccc(CNC3CCN(Cc4ccccc4)CC3)cc2)c1 | 6.62% | 7.43% | 4.78% |
| COc1cccc(NC(=O)Nc2c(-c3cccc(C(F)(F)F)c3)c(C(F)(F)F)nn2C)c1 | 0.7% | 1.76% | 0.37% |
| Cn1cncc1C(=O)NC1CCN(c2ccnc(Nc3ccc(F)cc3)n2)C1 (centres undefined) | 0.07% | -0.1% | 0.61% |
| CN1CCCC(CN2CCN(Cc3cccc(-c4ccc(-c5nc6ccccc6[nH]5)s4)c3)CC2)C1 (centres undefined) | 7.08% | 6.85% | 3.05% |
| O=C(NC1CCN(Cc2ccc(F)cc2)CC1)c1ccc(-c2cccc(C(F)(F)F)c2)s1 | 9.61% | 9.88% | 1.44% |
| COc1cccc(-c2ccc(C(=O)NC3CCN(Cc4ccc(N(C)C)cc4)CC3)s2)c1 | 2.66% | 1.14% | -0.07% |
| CCc1ccc2nc(-c3ccc(F)cc3)nc(SCC(=O)Nc3sc(C)c(C)c3C#N)c2c1 | 5.67% | 7.28% | 5.07% |
| CCC(=O)Nc1cc(=O)[nH]c2nc(-c3ccc(Cl)cc3)nn12 | -1.32% | -2.09% | -2.81% |
| CC(C)C[C@H]1C(=O)N[C@H](C2Cc3ccccc3C2)C(=O)N1[C@@H](C(=O)Nc1ccccc1OCc1ccccc1)c1ccc(F)cc1F | 0.86% | -0.17% | -0.16% |
| CNC(=O)c1cnc(Nc2ccc(OCC(O)CN(C)C)cc2)nc1Nc1cccc([N+](=O)[O-])c1 (centres undefined) | 3.44% | 3.59% | 3.56% |
| CNS(=O)(=O)Cc1ccc(Nc2nccc(Nc3cccc4c3cnn4C(=O)Nc3ccccc3)n2)cc1 | 4.38% | 3.98% | 3.72% |
